Consider 55 molecules from PubChem BioAssay AID2661 (Broad Institute, 2010).

Broadly, the inhibition is the drop in the measured response relative to a control, in per cent.

Screen size: about 320,000 compounds; about 240 (0.075%) were called active. The sample holds actives, similar compounds and a random draw of the others, so the mix is not that of the screen. Unmarked numbers belong to inactive results.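 Rule for the calls: active = inhibition at or above 25%, using the most active replicate where run in duplicate; inactive = inhibition below 25%.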

The target of this experiment is Serine/threonine-protein kinase 33 (Homo sapiens) (UniProt Q9BYT3). The experiment in a line: inhibitors of purified STK33 kinase, primary screen, biochemical, ADP-Glo luminescence, homogeneous, cell-free (AID 2661). As to conditions: purified STK33, MBP phosphorylation, at 10 µM, active compounds read high. On the technique in general: ADP-Glo turns the ADP formed in a reaction into a luminescent signal.
Chain of Serine/threonine-protein kinase 33 (Homo sapiens) (Q9BYT3 whole entry, looked up): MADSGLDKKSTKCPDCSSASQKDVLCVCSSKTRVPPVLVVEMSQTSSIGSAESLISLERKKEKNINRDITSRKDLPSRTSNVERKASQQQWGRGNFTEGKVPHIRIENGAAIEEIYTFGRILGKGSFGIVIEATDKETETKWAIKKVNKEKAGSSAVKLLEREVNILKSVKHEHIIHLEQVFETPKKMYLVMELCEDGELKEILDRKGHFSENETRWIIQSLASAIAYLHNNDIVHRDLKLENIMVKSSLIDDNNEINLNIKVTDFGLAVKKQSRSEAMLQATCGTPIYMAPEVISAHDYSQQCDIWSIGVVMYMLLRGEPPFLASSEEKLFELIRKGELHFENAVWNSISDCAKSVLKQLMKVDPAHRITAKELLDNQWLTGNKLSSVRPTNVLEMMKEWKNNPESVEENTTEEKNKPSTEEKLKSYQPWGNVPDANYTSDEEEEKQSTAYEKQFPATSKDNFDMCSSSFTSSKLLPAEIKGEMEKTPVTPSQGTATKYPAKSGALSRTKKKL
For the molecule `N=c1c2c(-c3ccccc3)c(-c3ccccc3)oc2ncn1Cc1ccco1`, the inhibition is 29.3% (active).
Turning to `C=CC[C@@H](CC(=O)N[C@H](CO)Cc1ccccc1)C(=O)N[C@H](C)COC(=O)[C@@H](CC=C)Cc1ccc(F)cc1`, the inhibition was -1.41%.
Then `CCN(C[C@H]1N[C@@](CC)(C(=O)OC)[C@H]2C(=O)N(C)C(=O)[C@@H]12)C(=O)Nc1ccc(F)cc1`, with -1.58%.
On to `Cc1ccc(NS(=O)(=O)c2ccc(C(C)C)cc2)cc1S(=O)(=O)N1CCOCC1`, for which the inhibition was -3.33%.
The value for `COc1ccccc1N(CC(=O)Nc1ccc(C)cc1Cl)S(=O)(=O)c1cccs1` was -0.284%; that for `CC1CCN(C2=NC(=O)/C(=C/c3cn[nH]c3-c3ccccc3)S2)CC1` was 0.902%; that for `CCOc1cc(/C=C2\SC(N3CCCC(C)C3)=NC2=O)ccc1O` (stereo not given) was 26.4% (active).
Consider `COc1ccc(-c2c(C#Cc3ccsc3)c3cc(-c4ccc(CN5CCOCC5)cc4)ccc3n2C)cc1`, for which the inhibition was -0.0231%.
Then `CCC(CO)Oc1cc(NCc2ccccc2)c2ncn(C3CCCC3)c2c1` (stereo not given), with 3.27%.
Then `COc1cc(C(=O)NC2CCN(C)CC2)ccc1Nc1ncc2c(n1)N(C1CCC(O)CC1)CCC(=O)N2C` (stereo not given), with 54.5% (active); and `CCn1c(/C=C/c2ccc([N+](=O)[O-])o2)nc2ccccc2c1=O`, with 84.6% (active); and `O=C1NC[C@@H](c2ccccc2)OC(=O)[C@H](Cc2ccc(F)cc2)CC/C=C/C[C@H]1CC(=O)N(CCO)Cc1ccccc1`, with -2.42%.
`C[C@H]1COC(=O)[C@H](CC(=O)OC(C)(C)C)C/C=C\C[C@@H](CC(=O)N[C@H](CO)Cc2ccccc2)C(=O)N1`: the inhibition was 0.871%.
The value for `O=[N+]([O-])c1ccc(N=Cc2c(O)ccc3ccccc23)cc1` was -0.767%; that for `COCCN(CCOC)S(=O)(=O)NC[C@H]1O[C@@H](n2cnc3c(N)ncnc32)[C@H](O)[C@@H]1O` was -0.284%.
The value for `CC1CCCCC1NCC(=O)Nc1ccccc1C(=O)Nc1ccccc1` (stereo not given) was 0.481%; that for `CC(OC(=O)c1ccc(Cl)cc1O)C(=O)NCCC1=CCCCC1` (stereo not given) was -0.652%; that for `CC(C)(C)OC(=O)C[C@@H]1C/C=C\C[C@@H](CC(=O)N[C@@H](CO)Cc2ccccc2)C(=O)N2CCC[C@H]2COC1=O` was -0.177%.
Then `COc1ccc(C2(c3ccc(OC)cc3)NC(=O)N(CC(=O)Nc3cc(C)on3)C2=O)cc1`, with -0.176%; and `O=C(COC(=O)c1ccc(O)cc1O)c1ccc2c(c1)OCCO2`, with 1.53%; and `CN(CCc1ccccc1)C(=O)c1cccc(NC(=O)Cc2ccc([N+](=O)[O-])cc2)c1`, with 0.236%.
Consider `COc1ccccc1C(=O)OCC(=O)Nc1cccc(S(=O)(=O)NC2=NCCCCC2)c1`, for which the inhibition is -2.03%.
Then `Cc1ccc(C(=O)Nc2ccc3c(c2)OCCO3)cc1S(=O)(=O)N1CCOCC1`, with -0.304%.
Turning to `O=C1CC2(CCCC2)C(=O)N1CN1CCN(S(=O)(=O)c2ccc(F)cc2F)CC1`, the inhibition is 0.0533%.
Then `O=C1NC(Cc2ccc(O)cc2)c2nc3ccc(Cl)cc3c(=O)n2-c2ccccc21` (stereo not given), with -0.58%; and `Cc1ccc(C)c(NC(=O)CN(C)C(=O)COc2ccc3ccccc3c2)c1`, with -0.402%.
With `O=C(Nc1ccccc1-c1ccccc1)c1cccs1`, the inhibition is 4.17%.
On to `COc1cc(/C=C/C(=O)OCC(=O)NCCCc2ccccc2)ccc1O`, for which the inhibition was -0.517%.
For `O=C(Cn1cnc2c(OCc3ccccc3)ncnc21)NCc1nc2ccccc2[nH]1`, the inhibition is 0.0433%.
Then `C[C@H](NS(=O)(=O)c1ccc(Cl)cc1)C(=O)OCC(=O)N1CCOCC1`, with -1.2%.
The value for `CC(C)NC(=O)Nc1cccc2c1O[C@H](CN(C)S(=O)(=O)c1cccs1)[C@@H](C)CN([C@H](C)CO)C2=O` was -0.082%; that for `COCC(C)n1c(SCC(=O)NC2CCCCC2C)nc2ccccc2c1=O` (stereo not given) was 1.21%; that for `CCCCCCSc1ccc(-c2nc3ccc(Cl)cn3c2NCc2ccccc2)cc1` was -0.955%.
Turning to `O=C(c1ccc(S(=O)(=O)NCc2ccco2)cc1)N1CCN(c2ccccc2)CC1`, the inhibition was -0.564%.
Take `Fc1ccc2cnc(-c3ccccc3)cc2c1`: the inhibition is -0.562%.
Then `Cn1cncc1C#Cc1c(-c2ccsc2)sc2ccccc12`, with 0.202%; and `C=CC[C@H](CC(=O)N(CCO)Cc1ccccc1)C(=O)N[C@@H](COC(=O)[C@@H](CC=C)Cc1ccc(F)cc1)Cc1ccccc1`, with -2.76%.
In the case of `C=CCC[C@H](Cc1ccc(F)cc1)C(=O)OC[C@@H](Cc1c[nH]c2ccccc12)NC(=O)[C@H](CC=C)CC(=O)N[C@H](CO)Cc1ccccc1`, the inhibition is -0.577%.
Consider `CCCc1cc(=O)[nH]c(SCC(=O)Nc2ccc(S(=O)(=O)N3CCCC3)cc2)n1`, for which the inhibition was -1.05%.
In the case of `OCCCNc1nccc(-c2cc(Nc3cccc(Cl)c3)ncn2)n1`, the inhibition is 5.41%.
Then `COc1ccc(Cl)cc1NC(=O)COC(=O)c1ccc(Br)o1`, with -0.284%; and `CN=c1scc(-c2cc(OC)ccc2OC)n1/N=C/c1c(C)[nH]c2ccccc12`, with -0.488%; and `CCOC(=O)C1CCN(C(=O)CN2C(=O)NC(C)(c3ccc4cc(OC)ccc4c3)C2=O)CC1` (stereo not given), with -0.656%.
As to `CNC[C@@H]1Oc2c(NS(C)(=O)=O)cccc2C(=O)N([C@@H](C)CO)C[C@H]1C`, the inhibition is -0.879%.
Regarding `COc1ccc(C2=Nn3c(nnc3-c3ccccc3OC)SC2)cc1OC1CCCC1`, the inhibition was 0.928%.
Take `Cc1ccc(S(=O)(=O)N2[C@@H](c3cccc4ccccc34)C(C(=O)O)=C[C@H]2C(C)(C)C)cc1`: the inhibition is -1.33%.
Then `O=C1N=C(N2CCCC2)S/C1=C\c1cccc(Br)c1`, with -0.704%.
As to `Cc1ccsc1C(=O)NCCc1ccco1`, the inhibition is -0.976%.
The value for `Cc1onc(-c2c(F)cccc2Cl)c1C(=O)OCC(=O)N1C(C)CCCC1C` (stereo not given) was -0.377%; that for `COc1cc(OC)cc(-c2sc3ccc(OC)cc3c2-c2ccc3cc[nH]c3c2)c1` was 1.63%; that for `CCc1cccc(CC)c1NC(=S)Nc1ccc2cn[nH]c2c1` was 24.8%.
For `Cc1ccc2c(c1)NC(=O)[C@@]1(C)[C@@H](c3ccccc3)[C@H]3COc4ccc(Cl)cc4[C@@H]3N1C2=O`, the inhibition is -0.222%.
Then `O=C(COC(=O)c1n[nH]c2ccccc12)Nc1ccccc1Br`, with -1.11%; and `O=C(Nc1ccccc1-c1nc2ccccc2[nH]c1=O)c1cccs1`, with 71.9% (active); and `COc1ccc(S(=O)(=O)N2CCN(c3cnccn3)CC2)cc1`, with 0.373%.
